# In the library only some 1.1% were active in any assay of this set; here they are far more common.
# LRH-1 inv ag: LRH-1 (NR5A2) inverse agonists, primary screen, cell-based, luminescence, HEK293T, StAR-luciferase reporter | AID 602396, 2012 | Nuclear receptor subfamily 5 group A member 2 (Homo sapiens), O00482 | inhibition, % at 3.6 µM | hit rate 0.13% among 360,000 | LRH-1 transfected, 24 h;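 active = inhibition above the mean inhibition of all tested compounds plus 3 SD, cut at about 73% in these data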;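 note: 0% = DMSO wells and 100% = reporter-only cells lacking LRH-1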
# SRC2 inh: inhibition of GAL4-SRC2 driven luciferase reporter, primary screen, SRC2 inhibitor project, cell-based, luminescence; HEK293 GAL4-SRC2 luciferase reporter; inhibition, % at 9 µM; hit rate 0.17% among 370,000; Nuclear receptor coactivator 2 (Homo sapiens), Q15596;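 active = inhibition above the mean inhibition of all tested compounds plus 3 SD, set per campaign, cut at about 52% in these data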;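 note: 0% = DMSO treated cells and 100% = cells given Gossypol at 36 µM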
# Target sequence (Q15596 whole entry, looked up, the tested form may be a part): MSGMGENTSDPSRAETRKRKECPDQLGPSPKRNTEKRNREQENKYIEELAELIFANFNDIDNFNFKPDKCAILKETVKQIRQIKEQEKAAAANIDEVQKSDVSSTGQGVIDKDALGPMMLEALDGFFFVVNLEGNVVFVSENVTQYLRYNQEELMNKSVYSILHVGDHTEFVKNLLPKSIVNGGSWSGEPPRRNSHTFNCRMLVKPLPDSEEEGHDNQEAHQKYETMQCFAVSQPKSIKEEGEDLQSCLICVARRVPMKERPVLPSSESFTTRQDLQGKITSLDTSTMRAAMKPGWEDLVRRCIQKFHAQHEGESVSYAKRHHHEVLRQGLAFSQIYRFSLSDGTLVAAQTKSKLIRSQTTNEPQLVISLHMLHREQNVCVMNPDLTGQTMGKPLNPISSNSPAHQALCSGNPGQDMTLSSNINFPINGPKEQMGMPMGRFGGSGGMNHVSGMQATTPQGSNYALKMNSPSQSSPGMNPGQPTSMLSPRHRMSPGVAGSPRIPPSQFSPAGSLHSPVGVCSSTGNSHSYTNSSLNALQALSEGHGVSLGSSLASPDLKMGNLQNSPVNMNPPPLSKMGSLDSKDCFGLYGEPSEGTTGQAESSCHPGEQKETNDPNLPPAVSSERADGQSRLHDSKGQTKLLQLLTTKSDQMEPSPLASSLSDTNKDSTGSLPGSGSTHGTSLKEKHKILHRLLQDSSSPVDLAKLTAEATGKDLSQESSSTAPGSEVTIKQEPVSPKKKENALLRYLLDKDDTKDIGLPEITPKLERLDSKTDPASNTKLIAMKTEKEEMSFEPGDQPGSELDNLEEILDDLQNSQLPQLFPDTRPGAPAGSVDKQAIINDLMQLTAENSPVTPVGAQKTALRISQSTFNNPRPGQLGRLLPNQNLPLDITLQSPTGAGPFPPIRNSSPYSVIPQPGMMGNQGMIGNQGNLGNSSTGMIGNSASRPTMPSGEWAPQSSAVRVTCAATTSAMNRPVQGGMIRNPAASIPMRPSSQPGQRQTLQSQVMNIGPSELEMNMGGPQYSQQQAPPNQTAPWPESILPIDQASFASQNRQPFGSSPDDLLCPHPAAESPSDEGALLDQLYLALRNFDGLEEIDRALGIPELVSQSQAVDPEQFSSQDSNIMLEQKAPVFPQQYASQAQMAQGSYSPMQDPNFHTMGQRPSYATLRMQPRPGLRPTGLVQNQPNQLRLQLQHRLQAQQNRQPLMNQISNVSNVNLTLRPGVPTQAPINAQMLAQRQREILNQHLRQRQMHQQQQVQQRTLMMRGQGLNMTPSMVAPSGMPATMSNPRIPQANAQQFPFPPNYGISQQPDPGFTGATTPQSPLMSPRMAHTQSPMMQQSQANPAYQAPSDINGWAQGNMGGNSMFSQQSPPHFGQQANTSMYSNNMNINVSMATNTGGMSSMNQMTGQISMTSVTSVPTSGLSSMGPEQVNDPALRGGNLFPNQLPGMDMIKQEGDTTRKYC
# COUP-TFII inh: NR2F2 transcriptional activity inhibitors, primary screen, cell-based, luciferase reporter, HEK293T, luminescence; COUP transcription factor 2 (Homo sapiens), P24468; HEK293T NGFI-A luciferase reporter; inhibition, % at 8.6 µM; hit rate 0.7% among 370,000; AID 686940, 2013;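 active = inhibition above a per-plate cutoff, mean inhibition of test wells between control levels plus 3 SD, cut at about 38% in these data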;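 note: cells cotransfected with COUP-TFII expression vector driving the NGFI-A reporter; 0% = median of COUP-TF2 test wells and 100% = reporter-only cells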
# NCOA1 inh: SRC1 coactivator transcriptional activity inhibitors, primary screen, cell-based, luminescence. HEK293 GAL4-SRC1 luciferase reporter. inhibition, % at 3.6 µM. hit rate 0.12% among 360,000;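 active = inhibition above the campaign mean plus 3 SD, with each screening campaign given its own cutoff, cut at about 60% in these data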;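 note: 0% = DMSO treated cells and 100% = gossypol at 36 µM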
# SRC3 inh: SRC3 coactivator transcriptional activity inhibitors, primary screen, cell-based, luminescence; inhibition, % at 3.6 µM; HEK293 GAL4-SRC3 luciferase reporter; hit rate 0.17% among 360,000; Nuclear receptor coactivator 3 (Homo sapiens), Q9Y6Q9;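 active = inhibition above a per-campaign cutoff, the mean of all compounds plus 3 SD, cut at about 60% in these data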;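 note: 0% = DMSO-treated cells and 100% = gossypol-treated cells at 36 µM; higher means less SRC3-driven luciferase light from the GAL4 reporter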
# GalR3 antag: GalR3 antagonists in HEK293 cells, primary screen, cell-based, fluorescence readout. inhibition, % at 3 µM. hit rate 0.44% among 360,000. AID 651719, 2012. HEK293 GalR3-CNG cAMP membrane potential fluorescence; galR3 body fused to GalR1 C-terminus. Galanin receptor type 3 (Homo sapiens), O60755;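 active = inhibition above the screen-wide average plus 3 SD, cut at about 13% in these data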;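 note: forskolin and galanin both at EC90 stimulate the cells; cAMP rise reported by CNG channel membrane potential dye signal; 0% = forskolin plus galanin with DMSO and 100% = forskolin alone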
# GalR3 antag conf: GalR3 antagonist hit confirmation, cell-based, fluorescence, triplicate | AID 652245, 2013 | hit rate 59% among 1,600 | HEK293 GalR3 CNG cAMP biosensor, membrane potential fluorescence; galR3 fused to GalR1 carboxy tail; challenged with forskolin and galanin at EC90 | shares compounds with GalR3 antag | inhibition, % at 3 µM;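 active = inhibition above the primary screen's cutoff, the mean inhibition of all screened compounds plus 3 SD, cut at about 13% in these data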;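 note: 0% = forskolin plus galanin and 100% = forskolin alone with DMSO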
# CNG parental: nonspecific cAMP agonists in parental HEK-CNG cells, counter-screen for GalR3 antagonist project, cell-based, fluorescence, high throughput | shares compounds with GalR3 antag | HEK293-CNG parental cells, cAMP membrane potential fluorescence; normalised: DMSO wells 0%, forskolin wells 100% | activation, % at 3 µM | hit rate 10% among 1,600 | AID 652268, 2013; in the data active = activation above about 1.3%
# Gal4-VP16 ctr: Gal4-VP16 luciferase reporter inhibitors, counter-screen for COUP-TFII antagonist project, cell-based, luminescence, HEK293. inhibition, % at 8.5 µM. AID 687007, 2013. shares compounds with COUP-TFII inh. hit rate 25% among 2,500; in the data active = inhibition above about 13%
# COUP-TFII conf: NR2F2 transcriptional activity inhibitors, confirmation, cell-based, luciferase reporter, HEK293, triplicate; shares compounds with COUP-TFII inh; HEK293 NGFI-A luciferase reporter, luminescence; inhibition, % at 8.5 µM; hit rate 45% among 2,500;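 active = mean inhibition over three repeats above a set limit taken from the earlier primary screen, cut at about 38% in these data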;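 note: 100% = cells given the luciferase reporter alone without the COUP-TF2 vector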
# * marks the source's active call; other numbers are inactive results; . = not tested or not shown.
SMILES,LRH-1 inv ag,SRC2 inh,COUP-TFII inh,NCOA1 inh,SRC3 inh,GalR3 antag,GalR3 antag conf,CNG parental,Gal4-VP16 ctr,COUP-TFII conf
Nc1ccc(Nc2nc(-c3cc4ccccc4oc3=O)cs2)cc1,-46,-55,-24,-118,-76,-2,.,.,.,.
O=S1(=O)N[C@H](Cc2ccccc2)COc2cccc(F)c21,.,-27,3,.,.,-3,.,.,.,.
c1ccc(CC2CCN(c3ncnc4sccc34)CC2)cc1,32,2,55*,28,10,70*,88*,1,-10,53*
C/C=C/C(=O)N1CCC(C(=O)NCC2COc3ccccc3O2)CC1 (stereo unspecified),.,16,18,.,.,.,.,.,.,.
COc1ccc(CNS(=O)(=O)CC2NCCc3ccccc32)cc1 (stereo unspecified),.,8,-15,.,.,.,.,.,.,.
O=C(C1CCCN1S(=O)(=O)c1ccc([N+](=O)[O-])cc1)N1CCc2ccccc2C1 (stereo unspecified),.,-40,-6,.,.,.,.,.,.,.
c1ccc(CCNc2ccnc3cc4ccccc4cc23)cc1,1,-18,65*,-1,-7,19*,-7,3.3*,15*,59*
CC(C)(C)c1ccc(C(=O)Nc2ccc(Oc3cccnc3)nc2)cc1,21,17,64*,23,13,111*,114*,0,-8,61*
C=C1[C@@H](CCO)N(S(=O)C(C)(C)C)C[C@@H]1C (stereo partly specified),.,-1,-8,.,.,-4,.,.,.,.
C=CCC1(CC=C)CCCN1C(=O)c1cc(COc2cncc(Cl)c2)on1,-8,26,48*,11,16,45*,62*,1,-14,29
CN(C(=O)c1cccc(NC(=O)Cc2ccc(NC(=O)C3CCCN(C(=O)CCc4ccccc4)C3)cc2)c1)C1CC1 (stereo unspecified),17,8,10,12,2,-2,.,.,.,.
CCOc1ccc(-c2c[n+]3c(n2-c2ccccc2)CCCCC3)cc1,51,28,56*,24,38,56*,71*,0,6,44*
Cc1ccc(S(=O)(=O)NC(=O)COc2ccccc2)cc1,-1,-3,7,5,-1,.,2,0,.,.
CC(=O)N1CCc2cc(S(=O)(=O)NCCC3=CCCCC3)ccc21,30,-23,47*,13,18,82*,80*,0,5,36
C[n+]1c2n(c3ccccc31)N=C(c1cc(C(C)(C)C)c(O)c(C(C)(C)C)c1)CS2,79*,9,81*,7,60,19*,30*,17*,29*,87*
Cc1ccc(S(=O)(=O)NCc2ccncc2)c(C)c1C,42,16,68*,22,25,86*,111*,-1,2,57*
